About 2,000 (36%) of roughly 5,500 compounds were called active. About 18% were inconclusive and are not listed. Cut-off read from the data, not from the text of the source: active = normalized growth mostly below about 0.91 (no sharp cut-off); inconclusive = no clear call, values can overlap the other calls; inactive = mostly above about 0.92. The list shows a part of the results.
Assay: chemical genetic growth profiling, strain panel (AID 1159580);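 note: tested at 20 µM; growth read once vehicle control cultures reached saturation at 30 °C; 1 = growth at the plate median or of vehicle wells; lower values mean less growth of the strain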
Conditions: growth OD
[1] = S. cerevisiae deletion strains, locus YDL101C, strain DUN1, stronger effect = lower value
[2] = S. cerevisiae deletion strains, locus YHR030C, strain SLT2, stronger effect = lower value

Measured: normalized growth

O=C(CSCc1cccc2ccccc12)NNC(=S)Nc1ccccc1Cl
inactive: S. cerevisiae deletion strains, locus YAL013W, strain DEP1, stronger effect = lower value 0.969 | S. cerevisiae deletion strains, locus YBR229C, strain ROT2, stronger effect = lower value 0.991 | S. cerevisiae deletion strains, locus YCL061C, strain MRC1, stronger effect = lower value 0.971 | [1] 0.987 | S. cerevisiae deletion strains, locus YDR150W, strain NUM1, stronger effect = lower value 0.933 | S. cerevisiae deletion strains, locus YGR078C, strain PAC10, stronger effect = lower value 0.984 | [2] 0.728 | S. cerevisiae deletion strains, locus YHR087W, strain rtc3, stronger effect = lower value 1.02 | S. cerevisiae deletion strains, locus YJR043C, strain POL32, stronger effect = lower value 0.986 | S. cerevisiae deletion strains, locus YJR075W, strain HOC1, stronger effect = lower value 0.984 | S. cerevisiae deletion strains, locus YLR058C, strain SHM2 (second series), stronger effect = lower value 0.978 | S. cerevisiae deletion strains, locus YMR219W, strain ESC1, stronger effect = lower value 0.988 | S. cerevisiae deletion strains, locus YMR263W, strain SAP30, stronger effect = lower value 0.955 | S. cerevisiae deletion strains, locus YNL153C, strain GIM3, stronger effect = lower value 0.958 | S. cerevisiae deletion strains, locus YNL322C, strain KRE1, stronger effect = lower value 0.996 | S. cerevisiae deletion strains, locus YPL055C, strain LGE1, stronger effect = lower value 0.903 | S. cerevisiae deletion strains, locus YPR135W, strain CTF4, stronger effect = lower value 0.793
active: S. cerevisiae deletion strains, locus YEL061C, strain CIN8, stronger effect = lower value 0.813 | S. cerevisiae deletion strains, locus YKL190W, strain CNB1, stronger effect = lower value 0.844 | S. cerevisiae deletion strains, locus YLR039C, strain RIC1, stronger effect = lower value 0.588 | S. cerevisiae deletion strains, locus YLR085C, strain ARP6, stronger effect = lower value 0.679 | S. cerevisiae deletion strains, locus YLR262C, strain YPT6, stronger effect = lower value 0.623 | S. cerevisiae deletion strains, locus YML094W, strain GIM5, stronger effect = lower value 0.857 | S. cerevisiae deletion strains, locus YNL298W, strain CLA4 (second series), stronger effect = lower value 0.564 | S. cerevisiae deletion strains, locus YNR030W, strain Alg12, stronger effect = lower value 0.63 | S. cerevisiae deletion strains, locus YOL006C, strain TOP1, stronger effect = lower value 0.365 | S. cerevisiae deletion strains, locus YPL241C, strain CIN2, stronger effect = lower value 0.648 | S. cerevisiae strains, strain wild type, stronger effect = lower value 0.765

Cc1cccc(NC(=S)NNC(=O)CSCc2cccc3ccccc23)c1
inactive: S. cerevisiae deletion strains, locus YAR019C, strain CDC15, stronger effect = lower value 0.986 | S. cerevisiae deletion strains, locus YBL105C, strain PKC1, stronger effect = lower value 0.988 | S. cerevisiae deletion strains, locus YBR135W, strain CKS1, stronger effect = lower value 0.999 | S. cerevisiae deletion strains, locus YBR136W, strain MEC1, stronger effect = lower value 0.974 | S. cerevisiae deletion strains, locus YBR160W, strain CDC28, stronger effect = lower value 1 | S. cerevisiae deletion strains, locus YDL017W, strain CDC7, stronger effect = lower value 0.987 | S. cerevisiae deletion strains, locus YDL028C, strain MPS1, stronger effect = lower value 0.984 | [1] 0.975 | S. cerevisiae deletion strains, locus YDL108W, strain KIN28, stronger effect = lower value 0.982 | S. cerevisiae deletion strains, locus YDL132W, strain cdc53, stronger effect = lower value 0.989 | S. cerevisiae deletion strains, locus YDL214C, strain PRR2, stronger effect = lower value 0.904 | S. cerevisiae deletion strains, locus YDR052C, strain DBF4, stronger effect = lower value 1 | S. cerevisiae deletion strains, locus YDR054C, strain cdc34, stronger effect = lower value 0.983 | S. cerevisiae deletion strains, locus YDR226W, strain ADK1, stronger effect = lower value 0.988 | S. cerevisiae deletion strains, locus YDR477W, strain SNF1, stronger effect = lower value 0.924 | S. cerevisiae deletion strains, locus YER123W, strain YCK3, stronger effect = lower value 0.851 | S. cerevisiae deletion strains, locus YER133W, strain GLC7, stronger effect = lower value 0.906 | S. cerevisiae deletion strains, locus YFL009W, strain cdc4, stronger effect = lower value 0.99 | S. cerevisiae deletion strains, locus YFL029C, strain CAK1, stronger effect = lower value 0.983 | S. cerevisiae deletion strains, locus YFR003C, strain YPI1, stronger effect = lower value 0.982 | S. cerevisiae deletion strains, locus YFR019W, strain FAB1, stronger effect = lower value 0.965 | S. cerevisiae deletion strains, locus YFR028C, strain CDC14, stronger effect = lower value 0.99 | S. cerevisiae deletion strains, locus YGR040W, strain KSS1, stronger effect = lower value 0.904 | S. cerevisiae deletion strains, locus YGR052W, strain FMP48, stronger effect = lower value 0.992 | S. cerevisiae deletion strains, locus YGR092W, strain DBF2, stronger effect = lower value 0.865 | [2] 0.997 | S. cerevisiae deletion strains, locus YHR079C, strain IRE1, stronger effect = lower value 0.992 | S. cerevisiae deletion strains, locus YHR082C, strain KSP1, stronger effect = lower value 0.983 | S. cerevisiae deletion strains, locus YHR205W, strain SCH9, stronger effect = lower value 0.963 | S. cerevisiae deletion strains, locus YIL147C, strain SLN1, stronger effect = lower value 0.972 | S. cerevisiae deletion strains, locus YJL095W, strain BCK1, stronger effect = lower value 0.995 | S. cerevisiae deletion strains, locus YJL128C, strain PBS2, stronger effect = lower value 0.96 | S. cerevisiae deletion strains, locus YJL157C, strain FAR1, stronger effect = lower value 0.881 | S. cerevisiae deletion strains, locus YJR016C, strain ILV3, stronger effect = lower value 0.984 | S. cerevisiae deletion strains, locus YJR066W, strain TOR1 (second series), stronger effect = lower value 0.866 | S. cerevisiae deletion strains, locus YJR066W, strain TOR1, stronger effect = lower value 0.981 | S. cerevisiae deletion strains, locus YKL048C, strain ELM1, stronger effect = lower value 0.991 | S. cerevisiae deletion strains, locus YKL067W, strain YNK1, stronger effect = lower value 0.914 | S. cerevisiae deletion strains, locus YKL101W, strain HSL1, stronger effect = lower value 0.929 | S. cerevisiae deletion strains, locus YKL193C, strain SDS22, stronger effect = lower value 0.989 | S. cerevisiae deletion strains, locus YKL203C, strain TOR2, stronger effect = lower value 0.989 | S. cerevisiae deletion strains, locus YLR113W, strain HOG1, stronger effect = lower value 0.962 | S. cerevisiae deletion strains, locus YLR133W, strain CKI1, stronger effect = lower value 0.948 | S. cerevisiae deletion strains, locus YLR403W, strain SFP1, stronger effect = lower value 0.909 | S. cerevisiae deletion strains, locus YML070W, strain DAK1, stronger effect = lower value 0.912 | S. cerevisiae deletion strains, locus YMR001C, strain CDC5, stronger effect = lower value 0.988 | S. cerevisiae deletion strains, locus YMR205C, strain PFK2 (second series), stronger effect = lower value 0.943 | S. cerevisiae deletion strains, locus YMR277W, strain FCP1, stronger effect = lower value 0.988 | S. cerevisiae deletion strains, locus YNL006W, strain LST8, stronger effect = lower value 0.986 | S. cerevisiae deletion strains, locus YNL020C, strain ARK1, stronger effect = lower value 0.925 | S. cerevisiae deletion strains, locus YNL161W, strain CBK1, stronger effect = lower value 0.984 | S. cerevisiae deletion strains, locus YNL183C, strain NPR1, stronger effect = lower value 0.996 | S. cerevisiae deletion strains, locus YNL207W, strain RIO2, stronger effect = lower value 0.983 | S. cerevisiae deletion strains, locus YNL222W, strain SSU72, stronger effect = lower value 0.991 | S. cerevisiae deletion strains, locus YNL307C, strain MCK1 (second series), stronger effect = lower value 0.922 | S. cerevisiae deletion strains, locus YOL078W, strain AVO1, stronger effect = lower value 0.988 | S. cerevisiae deletion strains, locus YOL136C, strain PFK27, stronger effect = lower value 0.925 | S. cerevisiae deletion strains, locus YOR061W, strain CKA2, stronger effect = lower value 0.904 | S. cerevisiae deletion strains, locus YOR119C, strain RIO1, stronger effect = lower value 0.965 | S. cerevisiae deletion strains, locus YOR231W, strain MKK1, stronger effect = lower value 0.982 | S. cerevisiae deletion strains, locus YOR329C, strain SCD5, stronger effect = lower value 0.981 | S. cerevisiae deletion strains, locus YPL031C, strain PHO85, stronger effect = lower value 0.904 | S. cerevisiae deletion strains, locus YPL153C, strain RAD53, stronger effect = lower value 0.91 | S. cerevisiae deletion strains, locus YPL204W, strain HRR25, stronger effect = lower value 0.914 | S. cerevisiae deletion strains, locus YPL209C, strain IPL1, stronger effect = lower value 0.983 | S. cerevisiae deletion strains, locus YPL256C, strain CLN2, stronger effect = lower value 1.01 | S. cerevisiae deletion strains, locus YPR025C, strain CCL1, stronger effect = lower value 0.99 | S. cerevisiae deletion strains, locus YPR106W, strain ISR1, stronger effect = lower value 0.99 | S. cerevisiae deletion strains, locus YPR111W, strain DBF20, stronger effect = lower value 0.99 | S. cerevisiae deletion strains, strain NNK1, stronger effect = lower value 0.982 | S. cerevisiae deletion strains, strain TSCII, stronger effect = lower value 0.988

Source: PubChem BioAssay AID1159580 (chemical genetic matrix, 2015)
